These results are taken from PubChem BioAssay AID1942 (Johns Hopkins Ion Channel Center, 2009).

Out of some 2,400 compounds screened, about 580 (24%) were called active. These entries were drawn from the full list. Unmarked numbers belong to inactive results.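 How the source made its calls: active means activity change at or above the mean plus 3 SD of buffer wells without dofetilide, per plate; inactive means the rest.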

The target in this test is Potassium voltage-gated channel subfamily KQT member 2 (Rattus norvegicus) (UniProt O88943). The experiment in a line: rat KCNQ2 channel activation by compounds alone, confirmation, counter-screen for hERG block protector project, cell-based, CHO, FluxOR thallium flux (AID 1942).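 Further: normalized value minus buffer-control mean plus three SD of buffer wells.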 The note with it: CHO-KCNQ2 cells, FluxOR thallium flux fluorescence; at 10 µM; hits give high values. A general note: The purpose of a counterscreen is to sort out artefacts and off-target activity.
Chain of Potassium voltage-gated channel subfamily KQT member 2 (Rattus norvegicus) (O88943 whole entry, looked up): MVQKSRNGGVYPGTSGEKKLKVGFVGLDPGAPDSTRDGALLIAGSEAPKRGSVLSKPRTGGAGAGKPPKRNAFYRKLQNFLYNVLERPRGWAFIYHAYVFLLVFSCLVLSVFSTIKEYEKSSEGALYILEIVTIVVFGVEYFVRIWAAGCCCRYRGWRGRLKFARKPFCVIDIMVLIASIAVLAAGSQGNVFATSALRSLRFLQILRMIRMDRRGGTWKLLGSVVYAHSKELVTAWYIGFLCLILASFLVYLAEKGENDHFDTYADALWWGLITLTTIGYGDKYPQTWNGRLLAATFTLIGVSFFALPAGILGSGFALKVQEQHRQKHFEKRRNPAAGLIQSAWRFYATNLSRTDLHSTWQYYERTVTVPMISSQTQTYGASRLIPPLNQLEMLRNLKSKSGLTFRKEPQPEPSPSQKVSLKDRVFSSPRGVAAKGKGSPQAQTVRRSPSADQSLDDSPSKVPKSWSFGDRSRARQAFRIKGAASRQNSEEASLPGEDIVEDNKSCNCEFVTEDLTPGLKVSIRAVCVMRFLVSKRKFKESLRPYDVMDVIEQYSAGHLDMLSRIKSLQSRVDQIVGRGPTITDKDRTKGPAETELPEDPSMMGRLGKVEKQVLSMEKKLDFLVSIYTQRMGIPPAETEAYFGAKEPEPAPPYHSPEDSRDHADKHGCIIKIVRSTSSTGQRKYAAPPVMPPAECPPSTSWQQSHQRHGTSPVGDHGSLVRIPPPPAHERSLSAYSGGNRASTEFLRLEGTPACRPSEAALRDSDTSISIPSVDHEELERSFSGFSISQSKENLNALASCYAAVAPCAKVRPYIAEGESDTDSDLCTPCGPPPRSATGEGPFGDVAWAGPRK
In the case of `CSC(=S)N/N=C(\C)c1ccccc1`, the activity change, less the hit threshold was 42.3% (active).

Regarding `O=C(Nc1nc(=S)ss1)c1ccc(Cl)cc1Cl`, the activity change, less the hit threshold is 100% (active). The value for `S=c1nc(C2CCCCC2)n(-c2ccccc2)[nH]1` was 41.2% (active); that for `O=C(N/N=C/c1cc([N+](=O)[O-])ccc1O)c1ccc(COc2ccc3c(c2)CCC3)o1` was -47.5%; that for `Cc1cccc(N2CCN(C(=O)CNC(=O)c3cccc([N+](=O)[O-])c3)CC2)c1C` was -27.6%.

As to `O=C(Nc1nnc(SCC(=O)N2CCCCC2)s1)C1CCCCC1`, the activity change, less the hit threshold was -14.2%. Then `CCc1nnc(NC(=O)C2CCCCN2S(=O)(=O)c2ccccc2)s1` (configuration not stated), with -11.7%; and `S=C(Nc1ccccc1)Nc1nc2ccccc2n1CCOc1ccccc1`, with -19.7%.

Regarding `Cc1ccc(NC(=O)CN2C(=O)S/C(=C\c3ccc(-c4cccc(C(=O)O)c4C)o3)C2=O)cc1`, the activity change, less the hit threshold was -27%. As to `COc1ccccc1NC(=S)NC(=O)c1ccc(-c2ccc(Cl)cc2)o1`, the activity change, less the hit threshold was -6.4%.

Take `Cc1onc(-c2ccccc2Cl)c1C(=O)NC(=S)Nc1ccc(C(C)C)cc1`: the activity change, less the hit threshold was -9%.

For `O=C(C[n+]1ccccc1)N/N=C/c1ccc(Cl)c(Cl)c1`, the activity change, less the hit threshold was -28.9%. For `O=C(NC(=S)Nc1ccccc1Cl)c1csnn1`, the activity change, less the hit threshold is 71.3% (active). The value for `Cc1nc(NCCc2ccc(S(N)(=O)=O)cc2)c2c(C)c(C)sc2n1` was 0.6% (active); that for `Cn1ncc2c(O/N=C(\N)c3ccc(C(F)(F)F)cc3)ncnc21` was -7.2%; that for `O=C(OCc1ccccc1)C1=NNC2C(=O)N(c3ccc(Br)cc3)C(=O)C12` (configuration not stated) was -11.1%. The value for `O=C(N/N=C/c1ccccc1[N+](=O)[O-])c1ccc(CN2CCOCC2)cc1` was -14.3%. Then `Cc1c(C(=O)NNC(=O)c2ccncc2)oc2ccc(Br)cc12`, with -16.1%; and `Cc1ccc(NS(=O)(=O)c2cn(C)c(=O)n(C)c2=O)c(C)c1`, with -0.5%; and `CCOc1ccc(CCNC(=O)Nc2ccccc2C)cc1OCC`, with -14.3%. Take `CC(NC(=S)NC1CCCCC1)c1ccccc1` (configuration not stated): the activity change, less the hit threshold is 6.9% (active).

On to `COc1ccc(-c2cc(=O)oc3cc(OCC(C)=O)ccc23)cc1`, for which the activity change, less the hit threshold is -20.9%. The value for `CCCCNC(=O)N1CCCC(C(=O)c2cc(C)c(OC)c(C)c2)C1` (configuration not stated) was -22.8%; that for `COc1ccc(C(C(=O)NC(C)(C)C)N(C(=O)CCC(=O)Nc2cc(C)on2)c2cccc(F)c2)cc1` (configuration not stated) was -14.9%; that for `C=CCN(c1cccc(C(F)(F)F)c1)S(=O)(=O)c1cccc(C(=O)OCC(=O)Nc2ccccc2)c1` was -0.5%. In the case of `O=C(Nc1ccc(Oc2cccnc2)cc1)c1cccc([N+](=O)[O-])c1`, the activity change, less the hit threshold is -14.1%. Then `Cn1ncc2c(NNC(=O)Cc3ccccc3)ncnc21`, with -14.4%; and `COC(=O)CNc1nc(Cl)nc(Nc2ccc(C)cc2)n1`, with -22.2%; and `CN1/C(=C/C=C(C#N)C#N)C=Cc2ccccc21`, with -17.6%.

Consider `Cc1ccc(/C=C2/C(=N)N3N=C(CC(=O)N4CCCC4)SC3=NC2=O)cc1`, for which the activity change, less the hit threshold is -19.5%. Consider `COc1ccc(CCNS(=O)(=O)c2csc(C(N)=O)c2)cc1OC`, for which the activity change, less the hit threshold was -18.8%. Regarding `CCN1C(=O)/C(=C\c2ccc(-c3cccc(C(=O)OC)c3)o2)SC1=Nc1ccc(C(=O)O)cc1`, the activity change, less the hit threshold is -22.8%.

As for `CC(=O)N(C1=C(N)C(=O)c2ccccc2C1=O)C(C)C`, the activity change, less the hit threshold is -9.1%. As to `CCOc1ccccc1CNC(=O)CNC(=O)c1cccs1`, the activity change, less the hit threshold is -20.9%. Then `CC(C)c1ccc(CNc2nc3nc4c(c(=O)n3[nH]2)CCC4)cc1`, with 0.8% (active); and `O=C(Nc1ccccc1C(=O)O)c1cncc(Br)c1`, with -3%. Regarding `O=S(=O)(NC(=S)NC1CCCCC1)c1ccc(Cl)cc1`, the activity change, less the hit threshold was 19.8% (active). For `COc1ccc(OC)c(S(=O)(=O)Nc2ccc(O)c3ccccc23)c1`, the activity change, less the hit threshold was -22.3%. In the case of `Cc1oc(-c2cccs2)nc1CN1CCC(C(=O)N2CCCC2)CC1`, the activity change, less the hit threshold is -17.4%.

Consider `COc1ccc(C(=O)CC(=O)C(=O)Nc2ccccc2Cl)cc1`, for which the activity change, less the hit threshold is 44.4% (active). Then `O=C(N/N=C/c1ccc(-c2ccccc2)o1)c1ccccc1O`, with -5.7%; and `O=C(NCc1ccccc1)C(=O)Nc1nc(C23CC4CC(CC(C4)C2)C3)cs1`, with -21.1%; and `COC(=O)C1CCCN1C(=O)COc1ccc(Cl)cc1Br` (configuration not stated), with 8.6% (active).

For `CC(C)c1nc2sc3c(=S)nc[nH]c3c2c2c1CCC2`, the activity change, less the hit threshold was 14.2% (active). The value for `Nc1nc(Br)c2c(F)cccc2c1-c1ccc(Cl)cc1` was -21.1%. The value for `COc1ccc(-c2c(C)c3ccc(OCC(C)=O)cc3oc2=O)cc1` was -17.3%; that for `COCCn1cnc2c1c(=O)n(CC#N)c(=O)n2Cc1ccccc1` was -22%; that for `COC(=O)n1c(=S)oc2cc(Cl)ccc21` was -10%. On to `O=C(Nc1nnc(-c2ccc3c(c2)CCCC3)o1)C1COc2ccccc2O1` (configuration not stated), for which the activity change, less the hit threshold is 4.3% (active). As to `O=C(CNC1CCCCCC1)Nc1ccccc1N1CCOCC1`, the activity change, less the hit threshold was -21.6%. Take `Cc1[nH]c(-c2ccccn2)nc(=S)c1Cl`: the activity change, less the hit threshold was 92% (active).

Regarding `O=C1C=C(c2ccccc2)OC(=O)C1C(=O)c1ccccc1` (configuration not stated), the activity change, less the hit threshold is -12.8%. Then `Cn1ccnc1C(O)c1cccc(OCc2ccccc2)c1` (configuration not stated), with -25.3%; and `CSc1nc2c(c(=O)[nH]1)C(c1ccc(Cl)cc1)CC(=O)N2` (configuration not stated), with -14%. For the compound `COc1cccc(/C=N/NC(=O)CSc2ccccc2C)c1O`, the activity change, less the hit threshold is -2.9%. In the case of `Cc1ccccc1OCC(=O)NNC(=O)c1ccc2c(=O)n3c(nc2c1)CCC3`, the activity change, less the hit threshold is -15.4%. The value for `CN(C)c1ccc(N=Nc2ccc(C(=O)O)cc2)cc1` was -18.5%. Turning to `COc1cc(C2NC(=O)NC(C)=C2C(=O)OCC2CCCCC2)ccc1O` (configuration not stated), the activity change, less the hit threshold was -7.2%. The value for `CCN(CC)CCOC(=O)C(c1ccccc1)c1ccccc1` was -11.4%; that for `COc1ccc(OC)c(NC(=O)C(=O)NNC(=O)C23CC4CC(CC(C4)C2)C3)c1` was 96.2% (active); that for `O=c1oc2ccccc2c2c1nc(C(F)(F)F)n2-c1ccccc1` was -18.1%. Consider `Cc1ccc(C)n1-n1c(C)nc2scc(-c3ccccc3)c2c1=O`, for which the activity change, less the hit threshold is -30.9%.

In the case of `COc1ccc(-c2cc(C(F)(F)F)nc(SCC(=O)NCc3cccs3)n2)cc1`, the activity change, less the hit threshold was -14.1%. `CCC1(C)Cc2c(sc3nc(SC)[nH]c(=S)c23)CO1` (configuration not stated): the activity change, less the hit threshold is 101% (active). Turning to `O=C(NC(=S)Nc1ccccc1N1CCCC1)c1ccc(-c2cccc([N+](=O)[O-])c2)o1`, the activity change, less the hit threshold is -10.1%. The value for `Cc1[nH]n(-c2ccccc2)c(=O)c1N=Nc1ccc(C(N)=O)cc1` was -25.6%; that for `Cc1ccccc1OCC(=O)N=Nc1c(O)n(C)c2ccccc12` was -2.4%; that for `COc1ccc(CCNC(=O)CC(NS(=O)(=O)c2ccc(NC(C)=O)cc2)C(C)C)cc1OC` (configuration not stated) was -17.8%. Then `CCOC(=O)Cc1csc(NC(=S)NC(=O)c2ccc(Cl)cc2)n1`, with -7.1%. The value for `Cn1c(CNC(=O)CNC(=O)c2ccc(F)cc2)cc(=O)n(C)c1=O` was -10.8%.

As for `C=CCn1c(O)c(N=NC(=S)Nc2ccc(OC)cc2)c2ccccc21`, the activity change, less the hit threshold was 25% (active). For `CC1Cc2ccccc2N1C(=S)NC(=O)c1cccc(Br)c1` (configuration not stated), the activity change, less the hit threshold was 121% (active). In the case of `O=C(Cc1cccs1)Nn1c(Cc2cccs2)nc2ccccc2c1=O`, the activity change, less the hit threshold was 54.3% (active).

Regarding `COc1ccc(NC(=O)C2CC3CCC2C3)c(OC)c1` (configuration not stated), the activity change, less the hit threshold is 15.8% (active). The value for `O=C(c1csc(Nc2ccccc2Cl)n1)N1CCCC1` was -14.5%. Turning to `S=c1nc(C2CC2)[nH]c2ccccc12`, the activity change, less the hit threshold was 35.2% (active).

On to `CCCCc1c(O)nc(SCC(=O)O)[nH]c1=O`, for which the activity change, less the hit threshold is -17.9%. Then `Cc1cc(C)c(S(=O)(=O)c2ccccc2)c(OC(=O)c2c(F)cccc2Cl)n1`, with -22%; and `O=C(NN1C(=O)C2C(c3ccccc3)C=CC(c3ccccc3)C2C1=O)c1cccc(Br)c1` (configuration not stated), with -3.8%. Regarding `CCOc1cccc(C(=O)Nc2ccc3[nH]ncc3c2)c1`, the activity change, less the hit threshold was -15.8%. `COc1cccc(C(=O)NNC(=O)C(=O)Nc2ccc(C)c(Cl)c2)c1`: the activity change, less the hit threshold was 66.8% (active). As for `COc1ccc(/C=C/C(=O)Nc2ccccc2C(=O)O)cc1OC`, the activity change, less the hit threshold was 4.9% (active). The value for `O=C(O)C[C@H]1c2cc(F)ccc2S(=O)(=O)N1C1CCCCC1` was -10.2%. The value for `COc1ccc(/C=N/NC(=O)C(=O)N2CCCC2)cc1` was -5%. Consider `O=C(NNC(=O)c1ccc(Cl)cc1Cl)c1cnccn1`, for which the activity change, less the hit threshold was -19.5%. `CCCCN1C(=O)/C(=C2/Sc3ccc(Cl)cc3N2CC)SC1=S`: the activity change, less the hit threshold was -27.6%. The value for `CC[C@@H](C(=O)[C@@H](C)[C@@H](O)[C@H](C)CCc1ccc(C)c(O)c1C(=O)O)[C@H]1O[C@](CC)([C@H]2CC[C@](O)(CC)[C@H](C)O2)C[C@@H]1C` was 155% (active). In the case of `CCOC(=O)C1=C(c2ccccc2)NC(=O)NC1c1ccc(OC)c(OC)c1` (configuration not stated), the activity change, less the hit threshold was -25.1%.

As for `C/C(=N\Nc1nc(C)c(C)s1)c1ccc([N+](=O)[O-])cc1`, the activity change, less the hit threshold is 17% (active). With `O=c1c2cc(Br)ccc2nc(-c2cccc(C(F)(F)F)c2)n1O`, the activity change, less the hit threshold is 126% (active). `Cc1ccc2nc(SCC(=O)N3CCCCCC3)nc(=O)n2c1`: the activity change, less the hit threshold was -23.7%. Then `COc1ccc(C(=O)CC(=O)C(=O)Nc2ccc(C)c(Cl)c2)cc1`, with -9%; and `COC(=O)c1cc(S(=O)(=O)NCC2CCN(Cc3cc(C)ccc3C)CC2)c[nH]1`, with -11.5%. The value for `N#C/C(=N/Nc1ccc([N+](=O)[O-])cc1)C(=N)N1CCCCC1` was -6.1%; that for `COc1ccc(OCC(=O)Nc2c3c(nn2-c2ccc(OC)cc2)CS(=O)(=O)C3)cc1` was -16.4%.

Regarding `Cc1nnc(SCC2=C(C(=O)O)N3C(=O)C(NC(=O)Cn4nc(C(F)F)cc4C)C3SC2)s1` (configuration not stated), the activity change, less the hit threshold is -16.5%. Then `Cc1ccc(S(=O)(=O)N(C)C)cc1NC(=S)NC(C)CCCC(C)C` (configuration not stated), with -25.5%.
